Results filed as inconclusive are left out. The source holds several records for some structures; these can differ, active in one and inactive in another. Calls of active or inactive are those of the source. The calls were made as follows: active = hit-call score of the fitted dose curve at least 0.9, where 1 is the maximum; inconclusive = response in the unintended direction; inactive = score below 0.9.
Target: Androgen receptor (Homo sapiens) (UniProt P10275)
Experiment: ATG_AR_TRANS: Attagene TRANS-FACTORIAL HepG2 Assay for human Androgen Receptor (AR) (AID 2282973)
Settings: HepG2 Attagene TRANS-FACTORIAL AR reporter transcription
Procedure, shortened: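 Steps: transfect HepG2 with multiple GAL4-UAS reporter transcription units (TRANS format, exogenous NR-Gal4 protein); dose 24 h; isolate RNA, reverse-transcribe, PCR-amplify, FAM-label, HpaI-digest; resolve by capillary electrophoresis. Positive direction vs DMSO.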

Chain of Androgen receptor (Homo sapiens) (P10275 whole entry, looked up): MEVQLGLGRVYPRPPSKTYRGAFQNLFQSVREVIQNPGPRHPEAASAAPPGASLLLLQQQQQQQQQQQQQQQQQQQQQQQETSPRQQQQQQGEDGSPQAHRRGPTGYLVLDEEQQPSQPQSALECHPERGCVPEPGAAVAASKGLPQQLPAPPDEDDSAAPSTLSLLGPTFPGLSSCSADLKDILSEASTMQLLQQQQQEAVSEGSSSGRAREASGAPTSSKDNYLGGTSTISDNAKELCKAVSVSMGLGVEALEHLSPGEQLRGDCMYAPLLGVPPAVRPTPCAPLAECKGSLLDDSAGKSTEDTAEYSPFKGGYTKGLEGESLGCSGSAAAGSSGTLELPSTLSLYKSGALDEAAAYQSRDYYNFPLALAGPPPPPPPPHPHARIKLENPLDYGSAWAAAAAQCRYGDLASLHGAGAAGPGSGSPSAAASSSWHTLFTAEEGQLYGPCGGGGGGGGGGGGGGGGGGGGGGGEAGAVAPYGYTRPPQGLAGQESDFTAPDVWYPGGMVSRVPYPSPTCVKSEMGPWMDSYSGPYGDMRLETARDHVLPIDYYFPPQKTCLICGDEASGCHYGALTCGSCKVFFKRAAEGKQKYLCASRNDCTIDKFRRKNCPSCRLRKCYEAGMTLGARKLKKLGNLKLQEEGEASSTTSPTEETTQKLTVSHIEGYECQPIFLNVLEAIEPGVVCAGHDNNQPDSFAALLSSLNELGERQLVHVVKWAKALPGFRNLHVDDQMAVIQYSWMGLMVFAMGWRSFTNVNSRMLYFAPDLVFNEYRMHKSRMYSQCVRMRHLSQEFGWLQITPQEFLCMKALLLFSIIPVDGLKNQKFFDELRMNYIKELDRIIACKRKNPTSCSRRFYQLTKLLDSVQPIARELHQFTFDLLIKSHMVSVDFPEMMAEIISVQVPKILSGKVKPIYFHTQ

SMILES | outcome | AC50
c1cc2ccc3cccc4ccc(c1)c2c34 | inactive | –
CCC(=O)O[C@H]1CC[C@H]2[C@@H]3CCC4=CC(=O)CC[C@]4(C)[C@H]3CC[C@]12C | – | 632 nM (active) [middle of 4 runs]
CCOC(=O)C(O)(c1ccc(Cl)cc1)c1ccc(Cl)cc1 | inactive | –
CC(C)(O)C(=O)Nc1ccc([N+](=O)[O-])c(C(F)(F)F)c1 | inactive | –
CCNc1nc(NC(C)C)nc(SC)n1 | inactive | –

Test system: not listed separately
Experiment: ATG_M_19_TRANS: Attagene TRANS-FACTORIAL HepG2 Assay for M19 Transcription Factor (Internal Marker) (AID 2282974)
Settings: HepG2 Attagene TRANS-FACTORIAL M19 internal marker reporter
Procedure, shortened: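 24 h chemical exposure of transiently transfected HepG2 (MRTU library). RNA → oligo(dT) RT → PCR → 6-FAM labelling → HpaI cut → CE fluorescence. Positive-direction fit vs DMSO baseline; background internal-marker readout.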

SMILES | outcome | AC50
C[C@]12CCC(=O)C=C1CC[C@@H]1[C@@H]2CC[C@@]2(C)[C@H]1CC[C@]2(C)O | inactive | –
c1cc2ccc3cccc4ccc(c1)c2c34 | inactive | –
Cc1ccccc1O | inactive | –
CCC(=O)O[C@H]1CC[C@H]2[C@@H]3CCC4=CC(=O)CC[C@]4(C)[C@H]3CC[C@]12C | inactive | –
CC(C)(c1ccccc1)c1ccc(O)cc1 | inactive | –
ClC(Cl)=C(c1ccc(Cl)cc1)c1ccc(Cl)cc1 | inactive | –
O=C(O)C(F)(F)C(F)(F)C(F)(F)C(F)(F)C(F)(F)C(F)(F)C(F)(F)C(F)(F)C(F)(F)F | inactive | –
CO/C=C(/C(=O)OC)c1ccccc1COc1cccc(C(F)(F)F)n1 | inactive | –
OCC(O)CO | inactive | –
Clc1ccc(C(c2ccccc2Cl)C(Cl)(Cl)Cl)cc1 (stereo not drawn) | inactive | –
N#Cc1ccc(N(CC(N)=O)CC(F)(F)F)cc1C(F)(F)F | inactive | –
CCOC(=O)C(O)(c1ccc(Cl)cc1)c1ccc(Cl)cc1 | inactive | –
Sc1ccccc1 | inactive | –
Clc1ccc(Cl)cc1 | inactive | –
CN(C)CCO | inactive | –
Cc1cc(-c2ccc(N)c(C)c2)ccc1N | inactive | –
CCCCCCCCCc1ccc(O)cc1 | inactive | –
CC(C)C(=O)OCC(C)(C)C(OC(=O)C(C)C)C(C)C (stereo not drawn) | inactive | –
CC(C)(O)C(=O)Nc1ccc([N+](=O)[O-])c(C(F)(F)F)c1 | inactive | –
CCOP(=S)(OCC)SCSC(C)(C)C | inactive | –
O=C(O)C(F)(F)C(F)(F)C(F)(F)C(F)(F)C(F)(F)C(F)(F)C(F)(F)C(F)(F)F | inactive | –
CC(c1ccc(O)cc1)(c1ccc(O)cc1)c1ccc(O)cc1 | inactive | –
Oc1ccc(C(c2ccc(O)cc2)(C(F)(F)F)C(F)(F)F)cc1 | inactive | 52.6 µM (active)
CCNc1nc(NC(C)C)nc(SC)n1 | inactive | –
O=S(=O)(O)C(F)(F)C(F)(F)C(F)(F)C(F)(F)C(F)(F)C(F)(F)F | inactive | –
ClC1=C(Cl)[C@]2(Cl)[C@@H]3[C@H]4C[C@H]([C@@H]5O[C@H]45)[C@@H]3[C@@]1(Cl)C2(Cl)Cl | inactive | –
CCCCCCCCOC(=O)c1ccccc1C(=O)OCCCCCCCC | inactive | –
